Assay [1] deals with Sphingosine kinase 1 (Homo sapiens) (UniProt Q9NYA1). The note with it: at 1 µM.
The target in assay [2] is T1, Sphingosine kinase 2 (Homo sapiens) (UniProt Q9NRA0).
T1 sequence (whole entry): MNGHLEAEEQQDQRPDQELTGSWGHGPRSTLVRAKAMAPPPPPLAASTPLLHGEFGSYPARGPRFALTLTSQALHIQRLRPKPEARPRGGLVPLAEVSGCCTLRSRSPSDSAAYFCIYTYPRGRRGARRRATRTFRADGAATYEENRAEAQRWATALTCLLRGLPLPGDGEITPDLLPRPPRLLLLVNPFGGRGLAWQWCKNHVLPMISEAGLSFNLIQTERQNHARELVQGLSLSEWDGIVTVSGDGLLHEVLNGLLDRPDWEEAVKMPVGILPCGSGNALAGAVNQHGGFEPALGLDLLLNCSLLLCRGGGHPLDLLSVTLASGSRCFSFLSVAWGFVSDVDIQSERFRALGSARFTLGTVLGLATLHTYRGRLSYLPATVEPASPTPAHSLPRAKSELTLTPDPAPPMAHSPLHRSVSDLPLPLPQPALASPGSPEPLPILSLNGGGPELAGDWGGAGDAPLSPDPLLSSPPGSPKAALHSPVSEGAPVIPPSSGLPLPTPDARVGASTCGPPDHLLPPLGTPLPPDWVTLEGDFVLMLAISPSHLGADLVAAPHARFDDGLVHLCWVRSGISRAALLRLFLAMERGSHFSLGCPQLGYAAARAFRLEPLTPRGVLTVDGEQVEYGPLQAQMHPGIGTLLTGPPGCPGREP
The following applies: at 0.1 µM.

Assay [3] deals with T1, Sphingosine kinase 2 (Homo sapiens). The following applies: at 1 µM.
Assay [4] concerns the target Casein kinase II subunit alpha (Homo sapiens) (UniProt P68400). The note with it: at 0.1 µM.
Assay [5] shares this target. The note with it: at 1 µM.
The target in assay [6] is T2, Inhibitor of nuclear factor kappa-B kinase subunit alpha (Homo sapiens) (UniProt O15111).
T2 sequence (whole entry): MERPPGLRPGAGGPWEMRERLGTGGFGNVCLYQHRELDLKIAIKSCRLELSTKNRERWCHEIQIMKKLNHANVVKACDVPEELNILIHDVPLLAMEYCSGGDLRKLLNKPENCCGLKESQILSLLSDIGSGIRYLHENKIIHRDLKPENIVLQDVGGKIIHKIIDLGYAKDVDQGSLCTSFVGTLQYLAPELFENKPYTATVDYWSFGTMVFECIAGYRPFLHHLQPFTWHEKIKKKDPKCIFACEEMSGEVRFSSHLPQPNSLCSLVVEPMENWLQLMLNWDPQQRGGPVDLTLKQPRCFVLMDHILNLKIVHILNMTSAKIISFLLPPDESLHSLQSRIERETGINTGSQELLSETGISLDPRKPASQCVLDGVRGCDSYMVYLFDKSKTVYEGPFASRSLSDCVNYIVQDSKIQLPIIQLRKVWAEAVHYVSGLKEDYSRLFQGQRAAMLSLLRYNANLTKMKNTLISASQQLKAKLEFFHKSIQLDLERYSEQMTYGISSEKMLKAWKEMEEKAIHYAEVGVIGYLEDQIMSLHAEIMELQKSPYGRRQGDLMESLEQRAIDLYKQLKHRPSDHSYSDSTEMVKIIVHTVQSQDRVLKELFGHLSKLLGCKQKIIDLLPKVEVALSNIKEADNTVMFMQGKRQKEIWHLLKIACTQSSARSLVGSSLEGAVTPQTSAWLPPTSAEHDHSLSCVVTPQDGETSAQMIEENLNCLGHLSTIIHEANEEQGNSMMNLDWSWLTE
The following applies: at 0.1 µM.

The target in assay [7] is T2, Inhibitor of nuclear factor kappa-B kinase subunit alpha (Homo sapiens). The following applies: at 1 µM.
The target of assay [8] is T3, Inhibitor of nuclear factor kappa-B kinase subunit beta (Homo sapiens) (UniProt O14920).
T3 sequence (whole entry): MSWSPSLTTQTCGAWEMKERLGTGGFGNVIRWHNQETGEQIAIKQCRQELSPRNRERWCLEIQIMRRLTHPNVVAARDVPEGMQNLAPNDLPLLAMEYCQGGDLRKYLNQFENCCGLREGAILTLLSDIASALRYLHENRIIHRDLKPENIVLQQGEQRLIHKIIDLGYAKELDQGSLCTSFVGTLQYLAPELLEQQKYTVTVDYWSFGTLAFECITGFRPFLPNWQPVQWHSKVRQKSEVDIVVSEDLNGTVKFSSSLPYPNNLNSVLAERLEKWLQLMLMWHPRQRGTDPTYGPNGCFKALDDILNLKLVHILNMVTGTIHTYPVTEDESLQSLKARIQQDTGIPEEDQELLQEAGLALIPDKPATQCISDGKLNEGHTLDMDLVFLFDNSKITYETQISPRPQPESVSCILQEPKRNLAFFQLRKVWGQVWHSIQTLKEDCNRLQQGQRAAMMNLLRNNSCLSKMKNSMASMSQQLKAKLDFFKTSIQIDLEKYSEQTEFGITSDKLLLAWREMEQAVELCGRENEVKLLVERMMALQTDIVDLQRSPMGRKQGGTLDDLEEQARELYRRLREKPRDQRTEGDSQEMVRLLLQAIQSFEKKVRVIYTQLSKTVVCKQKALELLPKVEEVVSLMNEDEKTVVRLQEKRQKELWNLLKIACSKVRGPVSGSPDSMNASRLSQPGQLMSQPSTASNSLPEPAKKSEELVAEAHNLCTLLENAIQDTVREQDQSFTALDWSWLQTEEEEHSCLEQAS
The note with it: at 0.1 µM.

The target in assay [9] is T3, Inhibitor of nuclear factor kappa-B kinase subunit beta (Homo sapiens). The note with it: at 1 µM.
The target of assay [10] is T4, Inhibitor of nuclear factor kappa-B kinase subunit epsilon (Homo sapiens) (UniProt Q14164).
T4 sequence (whole entry): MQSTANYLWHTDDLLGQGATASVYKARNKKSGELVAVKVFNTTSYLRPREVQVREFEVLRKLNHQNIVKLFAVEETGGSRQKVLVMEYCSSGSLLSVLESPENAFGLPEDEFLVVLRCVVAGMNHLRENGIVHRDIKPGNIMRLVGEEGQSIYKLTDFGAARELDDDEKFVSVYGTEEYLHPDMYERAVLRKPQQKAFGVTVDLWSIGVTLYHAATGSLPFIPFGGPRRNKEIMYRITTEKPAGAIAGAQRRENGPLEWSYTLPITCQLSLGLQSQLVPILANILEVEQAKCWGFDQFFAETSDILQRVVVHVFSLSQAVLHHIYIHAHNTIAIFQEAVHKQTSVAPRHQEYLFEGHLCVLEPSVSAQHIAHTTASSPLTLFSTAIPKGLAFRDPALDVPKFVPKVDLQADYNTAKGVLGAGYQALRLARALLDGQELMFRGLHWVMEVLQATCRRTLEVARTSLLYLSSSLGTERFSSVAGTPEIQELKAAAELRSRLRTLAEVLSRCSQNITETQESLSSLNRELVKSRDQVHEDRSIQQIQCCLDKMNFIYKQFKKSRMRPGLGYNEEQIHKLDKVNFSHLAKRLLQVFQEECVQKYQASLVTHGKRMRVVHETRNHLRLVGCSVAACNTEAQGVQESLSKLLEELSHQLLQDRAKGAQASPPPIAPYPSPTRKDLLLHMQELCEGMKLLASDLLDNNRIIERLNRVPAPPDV
The note with it: at 0.1 µM.

The target in assay [11] is T4, Inhibitor of nuclear factor kappa-B kinase subunit epsilon (Homo sapiens). The following applies: at 1 µM.
The target in assay [12] is T5, Serine/threonine-protein kinase Nek1 (Homo sapiens) (UniProt Q96PY6).
T5 sequence (whole entry): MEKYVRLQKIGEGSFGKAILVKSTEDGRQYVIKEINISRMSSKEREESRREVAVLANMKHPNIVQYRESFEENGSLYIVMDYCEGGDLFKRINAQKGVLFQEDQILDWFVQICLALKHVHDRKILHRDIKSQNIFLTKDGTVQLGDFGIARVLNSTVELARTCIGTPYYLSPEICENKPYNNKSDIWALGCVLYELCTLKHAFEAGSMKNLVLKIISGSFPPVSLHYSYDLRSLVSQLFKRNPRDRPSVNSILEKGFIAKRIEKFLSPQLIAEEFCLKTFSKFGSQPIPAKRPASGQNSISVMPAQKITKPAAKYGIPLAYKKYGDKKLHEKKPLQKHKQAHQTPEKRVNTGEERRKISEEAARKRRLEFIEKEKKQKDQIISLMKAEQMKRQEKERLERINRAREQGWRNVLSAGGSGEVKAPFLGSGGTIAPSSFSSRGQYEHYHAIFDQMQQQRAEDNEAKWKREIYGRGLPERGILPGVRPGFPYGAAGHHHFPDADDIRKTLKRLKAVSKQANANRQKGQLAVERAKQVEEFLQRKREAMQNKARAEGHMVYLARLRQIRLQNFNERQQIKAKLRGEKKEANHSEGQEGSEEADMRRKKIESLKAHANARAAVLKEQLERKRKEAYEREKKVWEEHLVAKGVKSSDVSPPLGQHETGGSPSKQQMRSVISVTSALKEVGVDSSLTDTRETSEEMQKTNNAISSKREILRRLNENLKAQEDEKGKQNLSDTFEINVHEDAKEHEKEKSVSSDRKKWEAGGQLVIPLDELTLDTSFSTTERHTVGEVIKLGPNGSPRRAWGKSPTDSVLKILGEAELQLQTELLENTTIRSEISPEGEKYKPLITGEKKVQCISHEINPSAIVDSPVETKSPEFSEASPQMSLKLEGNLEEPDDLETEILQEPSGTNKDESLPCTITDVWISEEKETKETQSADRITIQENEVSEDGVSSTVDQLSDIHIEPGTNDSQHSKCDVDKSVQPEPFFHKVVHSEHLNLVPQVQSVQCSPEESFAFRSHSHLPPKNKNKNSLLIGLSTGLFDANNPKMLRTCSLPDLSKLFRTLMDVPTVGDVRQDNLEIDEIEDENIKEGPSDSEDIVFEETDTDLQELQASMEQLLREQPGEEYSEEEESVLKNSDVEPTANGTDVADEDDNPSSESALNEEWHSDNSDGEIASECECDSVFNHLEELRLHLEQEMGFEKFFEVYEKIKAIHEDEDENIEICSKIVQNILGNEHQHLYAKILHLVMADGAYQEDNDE
The note with it: at 0.1 µM.

The target of assay [13] is T5, Serine/threonine-protein kinase Nek1 (Homo sapiens). The note with it: at 1 µM.
For assay [14], the target named is T6, Serine/threonine-protein kinase Nek2 (Homo sapiens) (UniProt P51955).
T6 sequence (whole entry): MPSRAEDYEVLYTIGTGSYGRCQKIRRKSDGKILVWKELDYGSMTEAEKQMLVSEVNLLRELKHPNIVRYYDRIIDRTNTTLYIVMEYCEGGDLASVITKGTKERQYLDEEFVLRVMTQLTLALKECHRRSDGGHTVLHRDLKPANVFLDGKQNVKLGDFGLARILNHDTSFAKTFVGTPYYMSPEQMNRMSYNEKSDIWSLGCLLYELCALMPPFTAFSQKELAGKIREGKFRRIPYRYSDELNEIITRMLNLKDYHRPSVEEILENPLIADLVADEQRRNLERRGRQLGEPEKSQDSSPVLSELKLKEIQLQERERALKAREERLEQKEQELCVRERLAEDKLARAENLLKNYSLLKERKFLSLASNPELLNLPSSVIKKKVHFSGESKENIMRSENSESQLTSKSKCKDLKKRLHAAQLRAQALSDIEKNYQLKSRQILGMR
The following applies: at 0.1 µM.

The target in assay [15] is T6, Serine/threonine-protein kinase Nek2 (Homo sapiens). The note with it: at 1 µM.
Assay [16] concerns the target Serine/threonine-protein kinase Nek6 (Homo sapiens) (UniProt Q9HC98). The note with it: at 0.1 µM.
The target is the same in assay [17]. The note with it: at 1 µM.
In assay [18] the target is Serine/threonine-protein kinase Nek7 (Homo sapiens) (UniProt Q8TDX7). The following applies: at 0.1 µM.
Sequence of Serine/threonine-protein kinase Nek7 (Homo sapiens) (Q8TDX7 whole entry, looked up): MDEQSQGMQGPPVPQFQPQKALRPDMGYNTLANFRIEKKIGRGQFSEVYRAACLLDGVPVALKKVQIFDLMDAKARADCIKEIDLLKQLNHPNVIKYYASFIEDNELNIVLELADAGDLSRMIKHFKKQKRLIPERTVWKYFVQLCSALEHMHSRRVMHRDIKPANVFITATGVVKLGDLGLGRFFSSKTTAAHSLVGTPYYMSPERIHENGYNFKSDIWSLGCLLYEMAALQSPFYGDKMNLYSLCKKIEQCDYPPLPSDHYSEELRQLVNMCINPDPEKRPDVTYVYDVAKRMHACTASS
For assay [19] the target is unchanged. The note with it: at 1 µM.
Assay [20] has as its target T7, Serine/threonine-protein kinase Nek9 (Homo sapiens) (UniProt Q8TD19).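 Note: reported value is the mean percent inhibition of NEK9.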
T7 sequence (whole entry): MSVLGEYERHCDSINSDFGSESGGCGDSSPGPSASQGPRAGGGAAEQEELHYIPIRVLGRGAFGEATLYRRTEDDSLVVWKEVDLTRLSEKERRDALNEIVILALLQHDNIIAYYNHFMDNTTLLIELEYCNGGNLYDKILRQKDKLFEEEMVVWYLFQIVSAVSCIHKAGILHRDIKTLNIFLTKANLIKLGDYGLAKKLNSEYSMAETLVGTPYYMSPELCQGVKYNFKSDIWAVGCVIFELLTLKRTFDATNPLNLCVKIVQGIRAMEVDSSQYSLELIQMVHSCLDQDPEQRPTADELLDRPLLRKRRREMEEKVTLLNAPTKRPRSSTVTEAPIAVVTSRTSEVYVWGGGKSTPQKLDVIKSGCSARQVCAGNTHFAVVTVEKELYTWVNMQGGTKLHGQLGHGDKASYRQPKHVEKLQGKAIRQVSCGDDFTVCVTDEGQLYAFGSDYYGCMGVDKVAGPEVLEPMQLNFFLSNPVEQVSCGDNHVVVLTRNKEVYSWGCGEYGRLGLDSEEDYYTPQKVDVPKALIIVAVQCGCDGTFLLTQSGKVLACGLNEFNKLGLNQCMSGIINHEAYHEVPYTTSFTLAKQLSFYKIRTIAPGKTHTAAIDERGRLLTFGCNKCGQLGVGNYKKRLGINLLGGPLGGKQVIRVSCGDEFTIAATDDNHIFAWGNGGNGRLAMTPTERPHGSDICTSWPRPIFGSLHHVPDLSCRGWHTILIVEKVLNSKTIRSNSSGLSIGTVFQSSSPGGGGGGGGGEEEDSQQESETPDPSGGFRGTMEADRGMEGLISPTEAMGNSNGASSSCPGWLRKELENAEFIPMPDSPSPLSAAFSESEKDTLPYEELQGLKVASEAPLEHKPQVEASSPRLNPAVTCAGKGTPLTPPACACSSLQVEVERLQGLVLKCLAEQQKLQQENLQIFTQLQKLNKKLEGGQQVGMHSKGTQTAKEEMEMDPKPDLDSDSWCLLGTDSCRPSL
The following applies: at 0.1 µM.

Sequence of Casein kinase II subunit alpha (Homo sapiens) (P68400 whole entry, looked up): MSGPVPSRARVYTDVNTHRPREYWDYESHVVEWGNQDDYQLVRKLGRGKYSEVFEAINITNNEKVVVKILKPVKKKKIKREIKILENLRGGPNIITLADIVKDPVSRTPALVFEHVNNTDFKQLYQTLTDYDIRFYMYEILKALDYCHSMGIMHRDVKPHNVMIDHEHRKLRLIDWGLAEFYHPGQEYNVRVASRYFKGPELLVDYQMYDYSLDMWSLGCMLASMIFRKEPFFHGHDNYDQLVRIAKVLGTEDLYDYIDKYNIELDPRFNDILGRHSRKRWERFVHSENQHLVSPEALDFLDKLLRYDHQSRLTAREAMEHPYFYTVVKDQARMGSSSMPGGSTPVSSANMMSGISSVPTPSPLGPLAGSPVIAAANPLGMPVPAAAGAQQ
Sequence of Serine/threonine-protein kinase Nek6 (Homo sapiens) (Q9HC98 whole entry): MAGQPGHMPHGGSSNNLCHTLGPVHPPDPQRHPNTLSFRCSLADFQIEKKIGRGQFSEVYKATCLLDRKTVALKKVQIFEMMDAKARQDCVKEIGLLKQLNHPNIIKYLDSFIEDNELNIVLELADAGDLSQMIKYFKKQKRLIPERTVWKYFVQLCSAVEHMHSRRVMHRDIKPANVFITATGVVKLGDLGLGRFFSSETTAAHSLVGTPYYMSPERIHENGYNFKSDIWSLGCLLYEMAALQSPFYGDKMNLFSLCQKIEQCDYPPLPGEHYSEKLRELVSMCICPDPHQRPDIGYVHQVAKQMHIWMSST
Sequence of Sphingosine kinase 1 (Homo sapiens) (Q9NYA1 whole entry): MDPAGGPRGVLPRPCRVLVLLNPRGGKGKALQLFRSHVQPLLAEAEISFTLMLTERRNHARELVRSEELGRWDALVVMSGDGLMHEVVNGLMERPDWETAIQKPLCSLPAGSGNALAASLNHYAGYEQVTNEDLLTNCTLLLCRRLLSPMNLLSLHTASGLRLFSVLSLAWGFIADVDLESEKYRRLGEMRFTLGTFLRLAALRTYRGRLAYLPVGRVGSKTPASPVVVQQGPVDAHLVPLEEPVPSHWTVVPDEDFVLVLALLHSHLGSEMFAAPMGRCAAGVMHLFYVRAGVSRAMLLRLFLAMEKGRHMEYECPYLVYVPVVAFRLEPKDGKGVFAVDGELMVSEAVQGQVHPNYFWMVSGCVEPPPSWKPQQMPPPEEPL

With `O=C(Nc1n[nH]c2cc(-c3ccc(F)cc3)ccc12)C1CC1`, the inhibition is 0.32% in [1]; 0.15% in assay [2]; -0.37% in assay [3]; 2.04% in assay [4]; 0.79% in assay [5]; 4.81% in assay [6]. Also, the inhibition in assay [7] is -0.71%; in [8], 4.46%; in assay [9], 2.08%; in assay [10] it was 4.25%; in [11] it was 3.59%; in assay [12], 2.65%. Further, the inhibition is 1.94% in assay [13]; 4.38% in assay [14]; 4.67% in [15]; 0.6% in [16]; 2.6% in assay [17]; 5.51% in assay [18]. The inhibition was determined as 3% in assay [19] and 8.59% in assay [20].

These data come from ChEMBL document CHEMBL1961873, “Compounds: GSK PKIS; Assays: Nanosyn kinase panel” (2012).
